Measured values: PubChem BioAssay (NCATS)
Inconclusive results are not listed. Calls of active or inactive are those of the source. Calls follow the shape of the dose curve; as a rule, active = well fitted curve in the direction sought with a large enough effect; inconclusive = small, poorly fitted or top-dose-only effect, or another doubt; inactive = no such curve, though single readings can be large; an effect the other way counts as inactive or inconclusive.

Tests used:
[1] = qHTS assay for measurement of the activity of small molecule inhibitors on Zika virus induced Caspase-3 activity in human iPSC derived neural progenitor cells (hNPCs) (AID 1224857); also: % of control where 0% means no effect; nearly all actives have a fitted effect of over 65% in size
How it was run: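 Cells were plated at 350 per well and grown 16 to 20 hours. Compound pretreatment lasted one hour, after which ZIKV (2 FFU/cell) was added for 6 hours. Percent inhibition was normalized between uninfected and infected controls.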

[2] = qHTS assay for measurement of the activity of small molecule inhibitors on Zika virus induced Caspase-3 activity in human astrocytoma cells (AID 1224859);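 also: plate controls were ZIKV-infected untreated cells for no effect and uninfected cells for full effect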
How it was run: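 Percent inhibition of virus-induced caspase-3/7 signal is calculated against uninfected and ZIKV-infected control cells. Cells are SNB-19, infected at 2 FFU/cell for 6 h after 1 h compound exposure.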

[3] = qHTS assay to identify small molecule inhibitors of chordoma cells - UCH-1 (AID 1259355); also: % is scaled to controls: 0 for no effect and ±100 for the full control effect; nearly all actives have a fitted effect of over 55% in size
How it was run: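 Luminescent ATP read-out (CellTiter-Glo, 30min at room temperature) measured viability of UCH-1 cells exposed for 48hr to test drugs at 15 concentrations, co-dosed with a five-agent combination of auranofin, camptothecin, doxorubicin, rubitecan and topotecan.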

O=c1[nH]cnc2c1ncn2[C@@H]1O[C@H](CO)[C@@H](O)[C@H]1O
inactive: outcome [1] | outcome [2] | Potency [3]

N[C@@H](CSCCCO)C(=O)O
inactive: outcome [1] | outcome [2] | Potency [3]

Cc1cc2nc3c(=O)[nH]c(=O)nc-3n(C[C@H](O)[C@H](O)[C@H](O)CO)c2cc1C
inactive: outcome [1] | outcome [2] | Potency [3]

CCN(CC)CCNC(=O)c1c(C)[nH]c(/C=C2\C(=O)Nc3ccc(F)cc32)c1C
inactive: outcome [1] | outcome [2] | Potency [3]

CC(C)(C)C(=O)C(Oc1ccc(Cl)cc1)n1ccnc1 (configuration not stated)
inactive: outcome [1] | outcome [2] | Potency [3]

Cc1cc(CC(=O)O)n(C)c1C(=O)c1ccc(Cl)cc1
inactive: outcome [1] | outcome [2] | Potency [3]

CCC(=O)Nc1ccc(O)cc1
inactive: outcome [1] | outcome [2] | Potency [3]

O=C(O)c1ccccc1-c1ccc(C(F)(F)F)cc1
inactive: outcome [1] | outcome [2] | Potency [3]

CC(C)(O)c1ccccc1CC[C@@H](SCC1(CC(=O)O)CC1)c1cccc(/C=C/c2ccc3ccc(Cl)cc3n2)c1
inactive: outcome [1] | outcome [2] | Potency [3]

O=c1[nH]c(=O)c2[nH]c(=O)[nH]c2[nH]1
inactive: activity change, negative = inhibition [1] -8.73% [at 9.06 µM] | activity change, negative = inhibition [2] -0.8% [at 9.06 µM] | Potency [3]

CN(N=O)C(=O)N[C@@H]1[C@@H](O)[C@H](O)[C@@H](CO)O[C@@H]1O
inactive: outcome [1] | outcome [2] | Potency [3]

CC1(C)[C@@H]2CC[C@@]1(C)C(=O)C2
inactive: outcome [1] | outcome [2] | Potency [3]

CN(C)CCN(Cc1ccccc1)c1ccccn1
inactive: outcome [1] | outcome [2] | Potency [3]

O=C(O)[C@@H]1CSCN1
inactive: outcome [1] | outcome [2] | Potency [3]

O=C1O[C@H]([C@@H](O)CO)C(O)=C1O
inactive: outcome [1] | outcome [2] | Potency [3]

NC(=O)N/N=C/c1ccc([N+](=O)[O-])o1
inactive: outcome [1] | outcome [2] | Potency [3]

CCCOC(=O)c1ccccc1
inactive: outcome [1] | outcome [2] | Potency [3]

C[C@]12CC[C@@H]3c4ccc(O)cc4CC[C@H]3[C@@H]1CC[C@@H]2OC(=O)CCC1CCCC1
inactive: outcome [1] | outcome [2] | Potency [3]

CO/N=C(\C(=O)N[C@@H]1C(=O)N2C(C(=O)O)=C(CSc3nc(=O)c(O)nn3C)CS[C@H]12)c1csc(N)n1
inactive: outcome [1] | outcome [2] | Potency [3]

O=C(O)c1ccccc1O
inactive: outcome [1] | outcome [2] | Potency [3]

CCOC(=O)[C@H](CCc1ccccc1)N[C@@H](C)C(=O)N1C(=O)N(C)C[C@H]1C(=O)O
inactive: outcome [1] | outcome [2] | Potency [3]

CC1(C)CO[C@@H](CC(=O)O)CN1
inactive: outcome [1] | outcome [2] | Potency [3]

O=Cc1ccccc1C=O
inactive: outcome [1] | outcome [2] | Potency [3]

CCOc1nc2cccc(C(=O)O)c2n1Cc1ccc(-c2ccccc2-c2nn[nH]n2)cc1
inactive: outcome [1] | outcome [2] | Potency [3]

OCC(CO)N[C@H]1C[C@](O)(CO)[C@@H](O)[C@H](O)[C@H]1O
inactive: outcome [1] | outcome [2] | Potency [3]

COCCOC(=O)C1=C(C)NC(C)=C(C(=O)OC/C=C/c2ccccc2)C1c1cccc([N+](=O)[O-])c1 (configuration not stated)
inactive: outcome [1] | outcome [2] | Potency [3]

O=C1O[C@H](CO)[C@@H](O)[C@H](O)[C@H]1O
inactive: outcome [1] | outcome [2] | Potency [3]

CNC(=O)Oc1ccc2c(c1)[C@]1(C)CCN(C)[C@@H]1N2C
inactive: outcome [1] | outcome [2] | Potency [3]

N[C@H]1C(O)O[C@H](CO)[C@@H](O)[C@@H]1O (some centres not stated)
inactive: outcome [1] | outcome [2] | Potency [3]

NC(=O)NNc1ccccc1
inactive: outcome [1] | outcome [2] | Potency [3]

CC(C)(C)NCC(O)COc1ccc(NC(=O)NC2CCCCC2)cc1 (configuration not stated)
inactive: outcome [1] | outcome [2] | Potency [3]

CN1CCOC(c2ccccc2)c2ccccc2C1 (configuration not stated)
inactive: outcome [1] | outcome [2] | Potency [3]

C[C@@H](O)[C@H](N)C(=O)O
inactive: outcome [1] | outcome [2] | Potency [3]

Cn1cc[nH]c1=S
inactive: outcome [1] | outcome [2] | Potency [3]
